Results: the supplement of paper PMC9262897, “Low-cost anti-mycobacterial drug discovery using engineered E. coli” (Nature Communications, 2022)
Counter-ions that a name gives are not always drawn. ± gives the standard deviation of the averaged measurements.

What was measured:
Test in all cases: growth (OD600 after 10 h); higher = more growth (less inhibition)
[1] = tested on: E. coli TESEC Alr+ wild-type control; conditions: compound 0.1 mM; raw OD600 reference: median of DMSO wells 0.241, cell-free background 0.041
Procedure: (§1)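 TESEC Mtb Alr E. coli, or the Alr+ wild-type control, in 384-well plates with Prestwick library compounds at 0.1 mM and 1% DMSO, across arabinose induction levels of 1E3 to 1E7 nM. Growth is read as OD600 after 10 h at 37 °C in triplicate biological replicates.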

E. coli TESEC Mtb Alr [2] = conditions: compound 0.1 mM
Procedure: as §1

E. coli TESEC Mtb Asd = conditions: compound 0.1 mM
Procedure: (§2)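 TESEC E. coli strains in which the native enzyme is deleted and replaced by arabinose-inducible Mtb Asd, DapB, CysH or TrpD, each grown in its selective medium. Strains were screened against the Prestwick library at 0.1 mM and 1% DMSO in 384-well format at low and high arabinose induction. Growth is read as OD600 after 10 h in triplicate.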

E. coli TESEC Mtb DapB = conditions: compound 0.1 mM
Procedure: as §2

E. coli TESEC Mtb Alr [3] = conditions: compound 0.1 mM; remark: listed apart in the source
Procedure: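 TESEC Mtb Alr E. coli (ΔaraC ΔtolC ΔentC Δalr ΔdadX, arabinose-inducible Mtb Alr) or the Alr+ wild-type control strain, grown in defined M9-fructose medium without D-alanine in 96-well plates with Prestwick library compounds at 0.1 mM and 1% DMSO. Low Alr induction is 0.1 µM arabinose and high induction is 10 mM arabinose.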

[4] = arabinose 1000 nM, raw OD600 reference: median of DMSO wells 0.294, cell-free background 0.041
[5] = arabinose 10000 nM, raw OD600 reference: median of DMSO wells 0.264, cell-free background 0.041
[6] = arabinose 100000 nM, raw OD600 reference: median of DMSO wells 0.201, cell-free background 0.041
[7] = arabinose 1000000 nM, raw OD600 reference: median of DMSO wells 0.193, cell-free background 0.041
[8] = arabinose 10000000 nM, raw OD600 reference: median of DMSO wells 0.146, cell-free background 0.041
[9] = arabinose induction (level): High, raw OD600 reference: median of DMSO wells 0.331, cell-free background 0.041
[10] = arabinose induction (level): Low, raw OD600 reference: median of DMSO wells 0.417, cell-free background 0.041
[11] = arabinose induction (level): High, raw OD600 reference: median of DMSO wells […], cell-free background 0.041
[12] = arabinose induction (level): Low, raw OD600 reference: median of DMSO wells 0.227, cell-free background 0.041
[13] = arabinose 100 nM, raw OD600 reference: median of DMSO wells 0.413, cell-free background 0.052
[14] = arabinose 10000000 nM, raw OD600 reference: median of DMSO wells […], cell-free background 0.052

| SMILES | growth [1] | growth (E. coli TESEC Mtb Alr [2]; [4]) | growth (E. coli TESEC Mtb Alr [2]; [5]) | growth (E. coli TESEC Mtb Alr [2]; [6]) | growth (E. coli TESEC Mtb Alr [2]; [7]) | growth (E. coli TESEC Mtb Alr [2]; [8]) | growth (E. coli TESEC Mtb Asd; [9]) | growth (E. coli TESEC Mtb Asd; [10]) | growth (E. coli TESEC Mtb DapB; [11]) | growth (E. coli TESEC Mtb DapB; [12]) | growth (E. coli TESEC Mtb Alr [3]; [13]) | growth (E. coli TESEC Mtb Alr [3]; [14]) |
| --- | --- | --- | --- | --- | --- | --- | --- | --- | --- | --- | --- | --- |
| c1ccc([C@H]2CN3CCSC3=N2)cc1 [Levamisole hydrochloride] | 0.253 ± 0.0028 | 0.286 ± 0.0062 | 0.279 ± 0.005 | 0.209 ± 0.017 | 0.186 ± 0.0053 | 0.142 ± 0.0042 | 0.364 ± 0.033 | 0.428 ± 0.026 | 0.182 ± 0.0088 | 0.214 ± 0.023 | 0.413 ± 0.0046 | 0.353 ± 0.019 |
| CC(C)(Sc1cc(C(C)(C)C)c(O)c(C(C)(C)C)c1)Sc1cc(C(C)(C)C)c(O)c(C(C)(C)C)c1 [Probucol] | 0.248 ± 0.0044 | 0.298 ± 0.014 | 0.259 ± 0.0043 | 0.236 ± 0.028 | 0.172 ± 0.0035 | 0.173 ± 0.02 | 0.344 ± 0.1 | 0.408 ± 0.093 | 0.207 ± 0.014 | 0.22 ± 0.016 | 0.407 ± 0.0098 | 0.366 ± 0.015 |
| CCOC(=O)OC(C)OC(=O)[C@@H]1N2C(=O)[C@@H](NC(=O)[C@H](N)c3ccccc3)[C@H]2SC1(C)C (stereo partly specified) [Bacampicillin hydrochloride] | 0.239 ± 0.011 | 0.305 ± 0.011 | 0.269 ± 0.0047 | 0.356 ± 0.0077 | 0.17 ± 0.0089 | 0.198 ± 0.006 | 0.237 ± 0.13 | 0.325 ± 0.034 | 0.185 ± 0.016 | 0.188 ± 0.0087 | 0.41 ± 0.0064 | 0.338 ± 0.017 |
| CC(=O)N(CC(O)CN(C(C)=O)c1c(I)c(C(=O)NCC(O)CO)c(I)c(C(=O)NCC(O)CO)c1I)c1c(I)c(C(=O)NCC(O)CO)c(I)c(C(=O)NCC(O)CO)c1I (stereo unspecified) [Iodixanol] | 0.235 ± 0.0081 | 0.303 ± 0.015 | 0.26 ± 0.0054 | 0.182 ± 0.022 | 0.177 ± 0.0052 | 0.1415 ± 0.00091 | 0.358 ± 0.082 | 0.421 ± 0.015 | 0.206 ± 0.0036 | 0.215 ± 0.043 | 0.406 ± 0.013 | 0.334 ± 0.0038 |
| OC(CCCN1CCCCC1)(c1ccccc1)c1ccccc1 [Diphenidol hydrochloride] | 0.227 ± 0.0039 | 0.278 ± 0.0057 | 0.257 ± 0.0075 | 0.2 ± 0.02 | 0.162 ± 0.0026 | 0.137 ± 0.0047 | 0.262 ± 0.012 | 0.488 ± 0.018 | 0.182 ± 0.018 | 0.221 ± 0.054 | 0.407 ± 0.008 | 0.345 ± 0.0049 |
| CC(=O)OCC(=O)[C@@]1(O)CC[C@H]2[C@@H]3CCC4=CC(=O)CC[C@]4(C)[C@H]3[C@@H](O)C[C@@]21C [Cortisol acetate] | 0.234 ± 0.0044 | 0.297 ± 0.016 | 0.237 ± 0.0043 | 0.184 ± 0.018 | 0.151 ± 0.0056 | 0.141 ± 0.0061 | 0.366 ± 0.052 | 0.506 ± 0.028 | 0.213 ± 0.0036 | 0.206 ± 0.011 | 0.399 ± 0.014 | 0.289 ± 0.011 |
| CC[C@@]1(O)C(=O)OCc2c1cc1n(c2=O)Cc2cc3c(CN(C)C)c(O)ccc3nc2-1 [Topotecan] | 0.235 ± 0.0064 | 0.271 ± 0.01 | 0.271 ± 0.0034 | 0.345 ± 0.039 | 0.127 ± 0.0043 | 0.183 ± 0.015 | 0.214 ± 0.029 | 0.317 ± 0.044 | 0.202 ± 0.067 | 0.178 ± 0.014 | 0.393 ± 0.0043 | 0.269 ± 0.0042 |
| C(=C\c1ccccc1)/CN1CCN(C(c2ccccc2)c2ccccc2)CC1 [Cinnarizine] | 0.202 ± 0.0048 | 0.246 ± 0.015 | 0.251 ± 0.014 | 0.18 ± 0.011 | 0.147 ± 0.0054 | 0.149 ± 0.0039 | 0.277 ± 0.079 | 0.395 ± 0.02 | 0.205 ± 0.011 | 0.223 ± 0.019 | 0.431 ± 0.0055 | 0.375 ± 0.0072 |
| CCCCC(CC)CNC(=N)NC(=N)NCCCCCCNC(=N)NC(=N)NCC(CC)CCCC (stereo unspecified) [Alexidine dihydrochloride] | 0.0519 ± 0.0017 | 0.0821 ± 0.0028 | 0.0849 ± 0.0013 | 0.0842 ± 0.0022 | 0.0553 ± 0.0016 | 0.0814 ± 0.004 | 0.0536 ± 0.00095 | 0.0584 ± 0.0047 | 0.0749 ± 0.029 | 0.071 ± 0.014 | 0.0695 ± 0.012 | 0.0779 ± 0.013 |
| CCN(CC)C(=O)/C(C#N)=C/c1cc(O)c(O)c([N+](=O)[O-])c1 [Entacapone] | 0.0523 ± 0.00059 | 0.0552 ± 0.0036 | 0.0571 ± 0.00062 | 0.0534 ± 0.0015 | 0.0544 ± 0.00092 | 0.0482 ± 0.00026 | 0.142 ± 0.005 | 0.149 ± 0.029 | 0.138 ± 0.007 | 0.172 ± 0.0056 | 0.195 ± 0.011 | 0.0695 ± 0.0028 |
| CCCCCCNC(=O)n1cc(F)c(=O)[nH]c1=O [Carmofur] | 0.1489 ± 0.00094 | 0.215 ± 0.024 | 0.176 ± 0.017 | 0.108 ± 0.0064 | 0.0803 ± 0.0054 | 0.112 ± 0.0029 | 0.235 ± 0.029 | 0.359 ± 0.026 | 0.179 ± 0.01 | 0.201 ± 0.018 | 0.349 ± 0.056 | 0.134 ± 0.014 |
| Clc1ccccc1C(c1ccccc1)(c1ccccc1)n1ccnc1 [Clotrimazole] | 0.03967 ± 0.00012 | 0.04147 ± 0.00015 | 0.0452 ± 0.00099 | 0.0437 ± 0.0032 | 0.0467 ± 0.00068 | 0.0448 ± 0.0032 | 0.0468 ± 0.00044 | 0.0472 ± 0.0021 | 0.0469 ± 0.0008 | 0.0488 ± 0.0015 | 0.07627 ± 0.0006 | 0.0569 ± 0.00059 |
| CC(=O)OCC(=O)NCCCOc1cccc(CN2CCCCC2)c1 [Roxatidine Acetate HCl] | 0.241 ± 0.013 | 0.302 ± 0.0074 | 0.265 ± 0.008 | 0.212 ± 0.024 | 0.186 ± 0.0084 | 0.139 ± 0.0026 | 0.29 ± 0.046 | 0.389 ± 0.023 | 0.185 ± 0.016 | 0.186 ± 0.0097 | 0.408 ± 0.0076 | 0.3569 ± 0.0035 |
